Screens from PubChem BioAssay.
Calb FLC = C. albicans growth modulation with fluconazole | growth inhibition, % (no concentration beside the values) | hit rate 0.57% among 300,000 | C. albicans CaCi-2 (fluconazole-resistant clinical isolate) + fluconazole, Alamar Blue growth, 48 h;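 active = growth inhibition above about 58% in most replicates, limit read from the data, passing the limit was not always enough; inconclusive = exactly half the replicates above a set limit; inactive = most replicates below a set limit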;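 note: all wells also contain fluconazole at 8 µg/ml as a sub-toxic cotreatment; 0% = median of DMSO wells and 100% = median of geldanamycin control wells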
Shn3 inh set2 = reduces Shn3 3'UTR luciferase signal in osteoblasts; hit rate 0.52% among 360,000; Clone20 osteoblast Shn3 3'UTR firefly luciferase, 24 h; inhibition, % at 12.5 µM;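 active = mean inhibition of at least 75% with every replicate also reaching 75%; inconclusive = mean inhibition at least 75% but some replicate below; inactive = mean inhibition below 75%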;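 note: 0% = median of neutral control wells and 100% = pilot-screen positive control compound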
Jurkat NFkB inh = lowers PMA/ionomycin-induced NF-kB signal in Jurkat cells; hit rate 0.53% among 330,000; AID 435003; inhibition, % at 4 µM; PMA/ionomycin-induced NF-kB luciferase reporter, luminescence; in the data active = inhibition above about 50%
697 NFkB inh = lowers PMA/ionomycin-induced NF-kB signal in 697 B cells. 697 B-cell NF-kB luciferase reporter, 16 h. inhibition, % at 4 µM. hit rate 0.33% among 330,000. AID 435022; in the data active = inhibition above about 35%
Beta cell apopt = beta cell apoptosis inhibition. INS-1E cytokine-induced death, ATP luminescence, 48 h; percent of positive-control rescue, neutral wells zero. protection from apoptosis, % (test concentration not listed). hit rate 0.8% among 300,000. AID 435005;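 active = Every replicate reaches about 75%, or at least half do and their mean reaches it too, limit read from the data; inconclusive = At least half of replicates reach the limit but their mean does not; inactive = Under half of replicates reach the limit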;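 note: 0% = cytokine-treated negative control wells and 100% = positive control rescue; higher means more ATP so stronger rescue from cytokine killing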
Jurkat NFkB conf = inhibitors of the PMA/ionomycin-induced NF-kB reporter in Jurkat cells, retest; AID 435020; shares compounds with Jurkat NFkB inh; Jurkat NF-kB luciferase, 16 h; hit rate 27% among 2,700; inhibition, % at 4 µM;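 active = inhibition reaching about 45% at 4 µM in either replicate, limit read from the data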;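 note: plate controls were PMA/ionomycin stimulated DMSO wells for no effect and unstimulated DMSO wells for full effect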
The depositor's hits bear a star; ? = inconclusive; / = not tested or not shown. Rows were chosen to be rich in hits. Some 2% of all compounds tested hit in one or more screens of this group.

SMILES	Calb FLC	Shn3 inh set2	Jurkat NFkB inh	697 NFkB inh	Beta cell apopt	others
O=C(Nc1ccccc1)c1cc(-c2ccccc2Cl)no1	-31	-64	-172	0	-3	Jurkat NFkB conf=-41
COc1cc(OC)cc(C(=O)NCC(=O)N2CC=C(c3ccccc3)CC2)c1	/	8	70*	-44	/	Jurkat NFkB conf=14
C=CCOc1ccc2nc(NC(=O)OC)[nH]c2c1	67	-19	72*	-1	/	Jurkat NFkB conf=31
CSc1ccccc1C(=O)N(CC1CCCO1)c1c(N)n(Cc2ccccc2)c(=O)[nH]c1=O (stereo unspecified)	8	3	0	5	-6
NC(=S)N=Nc1c(O)n(Cc2ccc(Br)cc2)c2ccccc12	-1	11	60*	-35	11	Jurkat NFkB conf=12
Cc1ccc(O)c(N/C=C/C(=O)c2ccc(F)cc2)c1	-22	-11	85*	-50	4	Jurkat NFkB conf=14
O=C(Nc1ccccc1)N1CCC(c2nc(-c3ccc(S(=O)(=O)N4CCOCC4)cc3)no2)CC1	-4	44	53*	-82	14	Jurkat NFkB conf=19
COc1ccc(N/C=C/C(=O)c2ccc(Cl)cc2)cc1	-2	-65	-174	-195	2	Jurkat NFkB conf=-1
CCCN(C(=O)CSCc1ccccc1C)c1c(N)n(Cc2ccccc2)c(=O)[nH]c1=O	-3	4	7	16	0
Cc1nc(NC(=O)C2CCCC2)sc1Cc1ccc2c(c1)OCO2	-22	-26	-22	-69	1
Cc1ccc(Nc2nc(N)c3ccccc3n2)cc1C	4	32	-166	-248	37	Jurkat NFkB conf=-120
CC(OC(=O)c1ccc(Br)o1)C(=O)NCC1CCCCC1 (stereo unspecified)	/	10	-4	5	-4
CCn1c(/C=C/Nc2ccccc2)[n+](CC)c2cc(Cl)c(Cl)cc21	-8	88*	70*	-11	4	Jurkat NFkB conf=-3
CCOC(=O)N1CCN(CC(O)COCc2cc(OC)c(OC)c(OC)c2)CC1 (stereo unspecified)	1	1	-5	16	1
Cc1ccc(S(=O)(=O)Nc2ccc3c4c(cccc24)CC3)c(C)c1	-10	13	50*	-25	10	Jurkat NFkB conf=28
CCCCc1ccc(N/C(N)=N/c2nc(C)cc(C)n2)cc1	-5	71	75*	-40	124*	Jurkat NFkB conf=30
c1ccc(Oc2nc(-c3ccccn3)nc3ccccc23)cc1	10	-26	-19	-25	47
O=C(N/N=C/c1ccccc1)c1ccc2c(c1)OCO2	-4	-49	-83	-103	0
Cc1ccc(Oc2ccc(OCC(=O)Nc3ccncc3)cc2)cc1	/	?	65*	23	-3	Jurkat NFkB conf=77*
Cc1ccc(C(=O)/C=C\Nc2ccc(C)c(C)c2)cc1	5	-52	-162	-146	-8	Jurkat NFkB conf=-18
Cc1ccc(O)c(NC(=O)CSc2ccc(Cl)cc2)c1	46	26	69*	-12	5	Jurkat NFkB conf=35
Cc1cnc(NC(=O)Nc2ccccc2)c(C)n1	-10	-16	-18	-10	-6
COc1ccc(/C=N/NC(=O)CCn2cnc(-c3ccccc3)c2-c2ccccc2)cc1	23	-7	57*	8	35	Jurkat NFkB conf=27
COC(=O)C1C(=O)c2c([nH]c(C(=O)OC3CCCC3)c2C)CC1C (stereo unspecified)	-6	-67	-178	-208	3	Jurkat NFkB conf=-91
CCc1sc(C(=O)Nc2nc(-c3ccccn3)cs2)cc1C	/	18	-9	6	37
SMILES	Calb FLC	Shn3 inh set2	Jurkat NFkB inh	697 NFkB inh	Beta cell apopt	others
Cc1n[nH]c(=S)n(NC(=O)/C=C/C(=O)Nn2c(=S)[nH]nc(C)c2=O)c1=O	-7	2	/	/	/
CCOC(=O)/C=C1\SCC(=O)N1CC(=O)Nc1cc(S(=O)(=O)N(C)C)ccc1C	/	11	0	-7	-3
CCN(Cc1ccccc1)c1ccc(/C=N/N=C(N)N)cc1	60	83	61*	-37	/	Jurkat NFkB conf=13
CC(=O)Nc1ccc(S(=O)(=O)N2CCCc3ccccc32)cc1	6	2	63*	-48	15	Jurkat NFkB conf=34
O=C(c1ccc(-n2cncn2)c2ccoc12)N1CCOCC1	/	-14	/	/	/
O=C(Nc1cccc(-n2cnnn2)c1)c1ccc(C(F)(F)F)cc1	/	6	-4	-23	-1
CCOc1ccc(Nc2cc(C)nc(-n3nc(C)cc3C)n2)cc1	26	25	54*	11	91*	Jurkat NFkB conf=57*
COc1ccccc1C(=O)NC(=O)CSc1nnc(N)s1	/	-27	8	18	-2
Clc1cccc(Cl)c1/C=N/Nc1c(Cl)cncc1Cl	1	7	73*	-35	/	Jurkat NFkB conf=49
Clc1ccc(Cn2ncc3c(NCc4ccccc4)ncnc32)c(Cl)c1	-11	/	65*	-52	-11	Jurkat NFkB conf=32
COc1cc(/C=N/NC(=O)c2ccc(COc3cc(C)ccc3C(C)C)cc2)cc(OC)c1O	0	10	3	-144	28
O=[N+]([O-])c1ccc(F)cc1OCc1nc(-c2cccs2)no1	58	28	/	/	/
Cc1noc(C)c1CSc1nc2ccccc2c(=O)n1-c1ccccc1	5	7	54*	-6	29	Jurkat NFkB conf=45
COc1ccc(Nc2nc3cc(C)ccc3cc2C#N)c(OC)c1	1	-25	65*	-51	1	Jurkat NFkB conf=46
Fc1ccccc1Cn1nnc(-c2ccc3c(c2)OCO3)n1	-3	-83	-162	-150	-8	Jurkat NFkB conf=-127
O=C(NC1CCC1)C1CCC(=O)N(Cc2ccc(Cl)cc2)C1 (stereo unspecified)	/	-6	/	/	/
CCc1ccc(CN2CCC(C(=O)Nc3ccc(Oc4ccccc4)nc3)CC2)o1	-23	42	16	-52	1
O=C(Nc1ccc(S(=O)(=O)N2CCN(Cc3ccccc3)CC2)cc1)c1cnccn1	13	82*	57*	-6	44	Jurkat NFkB conf=54*
COc1cccc(N/C(N)=N/c2nc(CSc3ccccn3)cc(=O)[nH]2)c1	-6	/	58*	-45	2	Jurkat NFkB conf=56*
Cc1nc2c(-c3ccccc3)c(C)[nH]n2c(=O)c1Cc1ccccc1	3	12	-12	3	26
CC(=O)N/C(=C\c1ccccc1)C(=O)Nc1ccccc1C	-25	-17	5	9	-10
CC[N+](C)(C)CC/C=C1/c2ccccc2Sc2ccc(Cl)cc21	20	-8	-7	-7	4
CN(c1ccccc1)S(=O)(=O)c1cccc(NC(=O)c2ccc(Cl)c([N+](=O)[O-])c2)c1	/	73	63*	-5	8	Jurkat NFkB conf=10
C=CCOC(=O)c1[nH]c2c(c1C)C(=O)CC(c1ccco1)C2 (stereo unspecified)	-9	/	74*	-15	-15	Jurkat NFkB conf=50*
CCOc1ccc2nc(NC(=O)COC)sc2c1	-21	-37	-70	-122	-1
Cc1cccc(OCC(=O)Nc2nccs2)c1C	-2	-111	-177	-60	-1	Jurkat NFkB conf=-84
